Experiment in all cases: qHTS profiling for inhibitors of Plasmodium falciparum proliferation (AID 504749); further: nearly all actives have a fitted effect of over 60% in size
Conditions in all cases: P. falciparum in erythrocytes, SYBR Green DNA, 72 h; series mostly up to 28.7 µM

The subject of one experiment is CP269. The method, boiled down:
(§1)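 Each compound contacts P. falciparum-infected red blood cells for 72 h at 37 C; lysis buffer (Tris, EDTA, saponin, Triton X, SYBR Green I) is added and fluorescence measured next morning; values normalized to controls.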

In another experiment the test system is CP286. The method in brief: as §1
The test system of the next experiment is CP291. The method, boiled down: as §1
The next experiment relates to CP297. The method, boiled down: as §1
A further experiment relates to CP305. The method, boiled down:
as §1

For the next experiment, the system named is CP315. The method in brief:
as §1

For the next experiment, the system named is CP325. The method in brief: as §1
Another experiment concerns CP329. The method in brief: as §1
The next experiment deals with CP335. The method, boiled down: as §1
The next experiment concerns DFO2036. The method, boiled down:
as §1

A further experiment concerns DIV14. The method in brief: as §1
In the next experiment the test system is DIV17. The method in brief:
as §1

In the next experiment the test system is DIV30. The method in brief: as §1
In the next experiment the test system is Dd2. The method, boiled down:
as §1

The next experiment deals with ECU. The method in brief:
as §1

The next experiment relates to FAB9. The method, boiled down: as §1
A further experiment concerns GB4. The method, boiled down: as §1
For a further experiment, the system named is HB3. The method in brief: as §1
For a further experiment, the system named is ICS. The method, boiled down:
as §1

Another experiment has as its system JCK. The method, boiled down: as §1

Results filed as inconclusive are left out. Active and inactive are the calls of the source. The call rests on the fitted dose curve; in most records, active means well fitted inhibition curve with a large enough effect; inconclusive means small, poorly fitted or top-dose-only effect; inactive means flat fitted curve, though single readings scatter. Peptide text beside a SMILES is read from it.

Drawing on PubChem BioAssay (NCATS), this text covers Potency for nine compounds.
Potency means the concentration at half of the fitted maximal effect.

As to `CC(C)=O`, the Potency entry in the experiment on CP269, in the experiment on CP286, in the experiment with CP291, in the experiment with CP297, in the experiment on CP305 and in the experiment on CP315 was “inactive” each time. The Potency result in the experiment on CP325, with CP329, in the experiment with CP335, with DFO2036, in the experiment with DIV14 and with DIV17 was “inactive” in each case. In addition, the Potency entry in the experiment on DIV30, in the experiment on Dd2, in the experiment on ECU, in the experiment on FAB9, with GB4 and in the experiment on HB3 was “inactive” in each case. Besides, the Potency entry with ICS and in the experiment with JCK was “inactive” throughout.

As for `CC(C)N=c1cc2n(-c3ccc(Cl)cc3)c3ccccc3nc-2cc1Nc1ccc(Cl)cc1`, the Potency entry in the experiment on CP269, with CP291, with CP297, in the experiment on CP305, with CP315 and with CP325 was “inactive” throughout. Moreover, the Potency entry in the experiment on CP329, in the experiment with DFO2036, in the experiment with DIV17, in the experiment with DIV30, in the experiment with Dd2 and in the experiment with ECU was “inactive” each time. Besides, the Potency entry in the experiment with FAB9, in the experiment on GB4, in the experiment on HB3 and in the experiment with JCK was “inactive” each time. The Potency is 3550 nM (active) in the experiment on CP286, 1810 nM (active) with CP335 and 3160 nM (active) with ICS.

Regarding `Cc1ccccc1OCC(O)CNCCOc1ccc(C(N)=O)cc1` (stereo not drawn), the Potency entry in the experiment with CP269, in the experiment on CP286, in the experiment on CP291, in the experiment on CP297, in the experiment on CP305 and in the experiment on CP315 was “inactive” each time. In addition, the Potency result in the experiment with CP325, with CP329, in the experiment with CP335, in the experiment with DFO2036, with DIV14 and with DIV30 was “inactive” each time. Further, the Potency result in the experiment with Dd2, in the experiment on ECU, in the experiment with FAB9, with HB3, in the experiment with ICS and with JCK was “inactive” in each case.

Turning to `CCOc1ccc2c(c1)C(C)=CC(C)(C)N2`, the Potency entry in the experiment on CP269, with CP286, in the experiment on CP291, in the experiment with CP297, in the experiment on CP305 and in the experiment on CP315 was “inactive” each time. In addition, the Potency result in the experiment on CP325, with CP329, with DFO2036, with DIV14, in the experiment on DIV17 and with DIV30 was “inactive” in each case. Also, the Potency result in the experiment with Dd2, with ECU, in the experiment on FAB9, in the experiment on GB4, with HB3 and in the experiment with JCK was “inactive” throughout.

As for `CC1=C(/C=C/C(C)=C/C=C/C(C)=C/C=C/C=C(C)/C=C/C=C(C)/C=C/C2=C(C)C(=O)CCC2(C)C)C(C)(C)CCC1=O`, the Potency entry with CP269, in the experiment on CP286, in the experiment on CP291, in the experiment on CP297, in the experiment with CP305 and in the experiment on CP315 was “inactive” in each case. Further, the Potency entry in the experiment on CP325, in the experiment on CP329, with CP335, in the experiment with DFO2036, in the experiment on DIV17 and with DIV30 was “inactive” in each case. For the same compound, the Potency entry with Dd2, in the experiment on ECU, with FAB9, with GB4, in the experiment on HB3 and with ICS was “inactive” throughout. In the experiment on JCK, the Potency result was “inactive”.

`COC(=O)CCC(=O)CN`: the Potency result in the experiment on CP269, in the experiment on CP286, in the experiment on CP291, with CP297, with CP305 and in the experiment with CP315 was “inactive” throughout. The Potency result in the experiment on CP325, with CP329, in the experiment on CP335, with DFO2036, with DIV17 and in the experiment with DIV30 was “inactive” each time. Moreover, the Potency entry in the experiment with Dd2, in the experiment with ECU, with FAB9, in the experiment on GB4, with HB3 and in the experiment with ICS was “inactive” throughout. Besides, in the experiment on JCK, the Potency result was “inactive”.

For the compound `C[C@H]1C[C@H]2[C@@H]3CCC4=CC(=O)C=C[C@]4(C)[C@@]3(F)[C@@H](O)C[C@]2(C)[C@@]1(O)C(=O)CO`, the Potency result in the experiment on CP269, with CP286, in the experiment on CP291, in the experiment on CP297, in the experiment with CP305 and in the experiment on CP315 was “inactive” each time. Further, the Potency entry in the experiment on CP325, in the experiment with CP329, in the experiment with CP335, with DFO2036, with DIV14 and in the experiment on DIV17 was “inactive” throughout. The Potency result in the experiment with DIV30, in the experiment on Dd2, in the experiment with ECU, with FAB9, in the experiment with GB4 and in the experiment with HB3 was “inactive” each time. Besides, the Potency result in the experiment on ICS and with JCK was “inactive” throughout.

With `CC(=O)N[C@@H](CC(=O)O)C(=O)N[C@@H](CCC(=O)O)C(=O)O` (Ac-Asp-Glu-OH), the Potency result with CP269, with CP286, in the experiment with CP291, with CP297, in the experiment with CP305 and in the experiment with CP315 was “inactive” throughout. Also, the Potency result with CP325, in the experiment on CP329, in the experiment on CP335, in the experiment with DFO2036, in the experiment with DIV14 and in the experiment on DIV17 was “inactive” each time. Further, the Potency entry in the experiment on DIV30, with Dd2, with ECU, in the experiment on FAB9, in the experiment with GB4 and in the experiment on HB3 was “inactive” in each case. Moreover, the Potency entry in the experiment with ICS and in the experiment on JCK was “inactive” in each case.

As for `O=C1C(=O)c2ncccc2-c2cccnc21`, the Potency was 1200 nM (active) in the experiment on CP269; 1000 nM (active) with CP286; 1690 nM (active) in the experiment with CP291; 1070 nM (active) in the experiment on CP297; 1200 nM (active) with CP305; 2690 nM (active) in the experiment with CP315. In addition, the Potency with CP325 was 1900 nM (active); in the experiment on CP329, 1200 nM (active); in the experiment on CP335, 536 nM (active); in the experiment with DFO2036 it was 1000 nM (active); in the experiment on DIV14, 953 nM (active); in the experiment with DIV17, 953 nM (active). Moreover, the Potency was 1510 nM (active) in the experiment on DIV30; 1120 nM (active) with Dd2; 2000 nM (active) in the experiment on ECU; 7940 nM (active) in the experiment with FAB9; 849 nM (active) with GB4; 1000 nM (active) with HB3. In addition, the Potency is 631 nM (active) in the experiment on ICS and 10000 nM (active) in the experiment with JCK.
